Screening data deposited in PubChem by National Center for Advancing Translational Sciences (NCATS).
Sfp inh: Sfp phosphopantetheinyl transferase inhibition; Biochemical Sfp PPTase activity, qHTS; Potency, µM, without a hit: largest response in the series, negative = inhibition, actives largely listed as inhibitors; actives 3.5% (n = 310,000);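 note: the enzyme is Sfp with the accession as filed and its product quenches rhodamine fluorescence; potency is the fitted concentration of half-maximal effect; 0% = enzyme reaction without inhibitor and -100% = no enzyme wells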
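Buffer: 50 mM Hepes-Na pH 7.6, 10 mM MgCl2, 0.01% Nonidet P-40, 0.01% BSA. Enzyme 15 nM, pre-exposed to compound 15 min; substrates then added and fluorescence change tracked over 30 min.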
G9a block: blocks human histone lysine methyltransferase G9a. Potency, µM (top dose mostly 102 µM), for inactives: top-dose activity, negative = inhibition, actives largely listed as inhibitors. G9a H3K9 monomethylation, AlphaScreen, 2 h. Q96KQ7. actives 8.8% (n = 350,000); note: potency is the fitted concentration of half-maximal effect; nearly all actives have a fitted effect of over 75% in size
Target sequence (Q96KQ7 913-1193 limits assumed): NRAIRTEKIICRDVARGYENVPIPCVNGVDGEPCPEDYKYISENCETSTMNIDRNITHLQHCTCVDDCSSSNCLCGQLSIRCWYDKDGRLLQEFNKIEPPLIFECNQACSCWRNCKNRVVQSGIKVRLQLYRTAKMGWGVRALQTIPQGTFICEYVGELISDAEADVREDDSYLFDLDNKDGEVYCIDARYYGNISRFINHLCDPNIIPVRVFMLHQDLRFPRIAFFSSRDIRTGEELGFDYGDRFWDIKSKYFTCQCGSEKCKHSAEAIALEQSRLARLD
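AlphaScreen detection with an anti-monomethyl H3K9 antibody quantified product after a 2 h room-temperature reaction containing 500 nM biotinylated H3K9 peptide, 20 µM SAM and 20 nM enzyme, which had been preincubated 15 min with compound.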
VDR inhibitor: blocks the human vitamin D receptor; P11473; actives 0.93% (n = 400,000); VDR-SRC2-3 peptide fluorescence polarization, 2 h; AID 504847; Potency, µM, for the others: max response, negative = inhibition, actives largely listed as inhibitors; note: potency is the fitted concentration of half-maximal effect
Target sequence (P11473 whole entry, looked up): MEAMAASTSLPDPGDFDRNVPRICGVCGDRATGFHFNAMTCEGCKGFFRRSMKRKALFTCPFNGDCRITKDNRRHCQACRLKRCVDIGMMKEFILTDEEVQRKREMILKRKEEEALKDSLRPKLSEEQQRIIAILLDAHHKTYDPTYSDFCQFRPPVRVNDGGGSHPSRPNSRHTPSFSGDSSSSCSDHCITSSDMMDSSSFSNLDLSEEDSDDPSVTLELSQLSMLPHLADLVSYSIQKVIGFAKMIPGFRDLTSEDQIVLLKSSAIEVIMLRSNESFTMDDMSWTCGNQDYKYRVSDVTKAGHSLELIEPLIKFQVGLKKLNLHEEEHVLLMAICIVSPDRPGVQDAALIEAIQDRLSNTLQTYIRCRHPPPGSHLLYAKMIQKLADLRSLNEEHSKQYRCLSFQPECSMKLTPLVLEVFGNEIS
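Two reagent solutions held at 4 deg C in the dark were dispensed, compounds pinned at 23 nl, and the mixture incubated 2 h at room temperature. Read-out: fluorescence polarization of VDR–SRC2-3 peptide binding.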
Mm-Cpn inhibitor: M. maripaludis TRiC chaperonin inhibition; AID 504842; purified Mm-Cpn ATPase, ADP Transcreener TR-FRET; Potency, µM (series often up to 76.9 µM), for inactives: at the top dose activity, negative = inhibition, usual class: inhibitors; actives 0.031% (n = 330,000); note: potency is the fitted concentration of half-maximal effect; nearly all actives have a fitted effect of over 80% in size
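Inhibition of chaperonin ATP hydrolysis is measured as reduced ADP production, detected by competitive TR-FRET in which signal falls with ADP. Final enzyme 25 nM and ATP 10 uM, reacted 30 min at 37°C.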
PLK1 PBD inh: blocks phosphopeptide binding to human PLK1 polo-box domain. P53350. Plk1 PBD binding of FITC phosphopeptide, fluorescence polarization. Potency, µM, for the others: max response, negative = inhibition, most hits filed as inhibitors. actives 2.8% (n = 360,000). AID 720504; note: potency is the fitted concentration of half-maximal effect; series mostly up to about 57 µM; nearly all actives have a fitted effect of over 65% in size
CCT modulator: cytosolic chaperonin activity modulation; purified chaperonin ATPase assay, HTRF ADP detection, 30 min; activity change, % (test concentration not listed), hits read low; actives 0.3% (n = 360,000); in the data active = activity change below about -30%
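We incubate TRiC, 40 or 20 nM final, with library compounds at 76 uM and 10 uM ATP for 30 min at 37 °C. ADP formed is detected with Transcreener HTRF reagents after 30 min at room temperature.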
Numbers without * were called inactive; ? = inconclusive; · = no result given; [ ] = another dose, or the depositor's remark. Only some compounds are listed: those with a hit (about 10% of all), similar ones and a draw of the others. Unless noted, calls come from the whole dose curve; as a rule, active = well fitted curve in the direction sought with a large enough effect; inconclusive = small, poorly fitted or top-dose-only effect, or another doubt; inactive = no such curve, though single readings can be large; an effect the other way counts as inactive or inconclusive. Unless noted, % is set by controls: 0 for no effect and ±100 for the full control effect.

SMILES | Sfp inh | G9a block | VDR inhibitor | Mm-Cpn inhibitor | PLK1 PBD inh | CCT modulator
Cc1cnc(CNc2ncncc2-c2ccoc2)cn1 | -17% | 26%[0.501 µM] | ? | · | · | ·
Cc1ccc(CS(=O)(=O)Cc2ccc(C(=O)NCCc3ccc(Cl)cc3)o2)cc1 | · | -22%[59 µM] | -7% | · | · | ·
COc1ccc(CCNC(=O)c2ccc(Nc3nc4ccccc4n4nnnc34)cc2)cc1OC | · | -2%[59 µM] | -6% | · | · | ·
Cc1nc(N2CCCC2)c2c(C(=O)N3CCN(c4cccc(Cl)c4)CC3)c(C)oc2n1 | · | -9%[59 µM] | 8% | · | · | ·
COc1ccc(NC(=O)COC(=O)c2ccc(-n3cnnn3)cc2)cc1Cl | · | 40µM* | -8% | -3% | -10% | -4
O=C1NC(=O)C2(COC(c3ccncc3)OC2)S1 (configuration not stated) | -15% | 9%[59 µM] | -1% | 2% | -7% | -5
O=C(O)c1ccc(N/N=C/c2ccc(-c3ccccc3)cc2)cc1 | -13% | 45µM* | -15% | -1% | 27µM* | 0
Nc1nc(N)c(S(=O)(=O)c2ccccc2)c(Nc2ccccc2)n1 | · | -2%[59 µM] | 2% | · | · | ·
Oc1cccc(-c2nc(-c3cccs3)c(-c3cccs3)[nH]2)c1 | · | ? | 1% | · | · | ·
O=C(CN1C(=O)C2C3C=CC(C4CC34)C2C1=O)Nc1cccc2ncccc12 (configuration not stated) | 15% | 16% | -15% | -1% | 30µM* | 0
CN(C)CCCNCCCNC(=O)/C=N/O | -7% | 32µM* | -3% | 0% | 1% | 3
CCCN1C(=O)/C(=C2\SC(=S)N(c3c(C)n(C)n(-c4ccccc4)c3=O)C2=O)c2ccccc21 | -15% | · | -5% | 2% | 1% | -1
Cc1ccc2c(-c3csc(N)n3)c[nH]c2c1 | -19% | 45µM* | · | -1% | · | ·
CCOC(=O)N1CCC(N2C(=O)c3ccc(C(=O)NCc4ccco4)cc3C2=O)CC1 | -21% | 71µM* | -21% | 0% | -10% | -2
O=C(CSc1nnc(SCc2ccccc2)s1)N/N=C/C=C\c1ccco1 | 11µM* | 10µM* | ? | 0% | ? | -2
CC(=O)Nc1ccc(/C(C)=N/Nc2nc(N3CCOCC3)nc(N3CCOCC3)n2)cc1 | 1% | 3% | ? | -3% | 30µM* | -2
Cc1ccc(-c2noc(-c3nnn(CC(=O)Nc4ccc(C)c(Cl)c4)c3N)n2)cc1 | · | -4%[59 µM] | -2% | · | · | ·
CCOc1ccc(C2C(C#N)=C(N)SC(N)=C2C#N)cc1OC | 50µM* | 8.9µM* | · | -20% | · | ·
CC(=O)Nc1ccc(-c2csc(N/N=C(/C)c3ccccc3)n2)cc1 | 40µM* | 18µM* | ? | 2% | -25% | 1
COc1cc(C2C3C(=O)N(Cc4ccccc4)C(=O)C3ON2c2ccccc2)cc(OC)c1O (configuration not stated) | -9% | 50µM* | -8% | 0% | -8% | 1
COC(=O)c1ccc(N2C(=O)CC(SCCN)C2=O)cc1 (configuration not stated) | 8% | 14µM* | 14% | 2% | -13% | 1
Cc1ccc(-c2nc(CS(=O)CC(=O)NCc3ccc(F)cc3)c(C)o2)cc1 (configuration not stated) | 7% | -10% | -22% | 3% | -7% | 1
Cc1cc(/C=N/n2cnnc2)c(C)n1-c1ccc(Cl)cc1Cl | -15% | -39%[12.7 µM] | -7% | -1% | -14% | -5
O=C(COc1ccccc1)Nc1nc(-c2cccs2)cs1 | 6% | 16% | ? | -1% | -1% | -1
COc1ccc(-n2c(SCC(=O)Nc3ccc4c(c3)OCO4)nc3c([nH]c4ccccc43)c2=O)cc1 | · | 5%[59 µM] | 3% | · | · | ·
SMILES | Sfp inh | G9a block | VDR inhibitor | Mm-Cpn inhibitor | PLK1 PBD inh | CCT modulator
CCCc1nnc(NC(=O)CS(=O)(=O)c2ccc(C)cc2)s1 | -8% | -8% | -3% | -1% | 4% | -1
Cc1cccc(C=CC(=O)c2ccccc2)c1 | · | · | 45µM* | · | -12% | 3
CC(C)(C)NC(=O)C[C@H]1C[C@H](C(=O)N2CCOCC2)[C@@]2(C)c3[nH]c4cc(-c5ccco5)ccc4c3CCN2C1=O | · | · | -1% | -1% | -5% | -1
Cn1cc(/C=N/NC(=O)COc2ccccc2[N+](=O)[O-])c2ccccc21 | 35µM* | 11%[59 µM] | -2% | -1% | -8% | -3
CCn1cc(C(=O)N2CC(C)CC(C)C2)c(=O)c2cc(S(=O)(=O)N(C)C)ccc21 (configuration not stated) | 4% | · | -16% | 0% | 21µM* | -3
O=C(OCC(=O)c1ccc(Cl)cc1Cl)c1ccc2c(c1)C(=O)N(c1cccc3ncccc13)C2=O | ? | -47% | -21% | -4% | -3% | -1
CCc1cccc(C)c1NC(=O)Cn1cc2c(n1)CCCCC2 | · | -4%[59 µM] | 15% | · | · | ·
COc1ccccc1COn1c(=O)c(-c2ccco2)[n+]([O-])c2ccccc21 | 50µM* | · | -1% | -2% | ? | 0
COc1ccc(N/C(C)=C/C(=O)c2ccccc2)cc1 | 3% | ? | -7% | -10% | -11% | -1
CCOc1ccc(NC(=O)CN2C(=O)COc3ccc(S(=O)(=O)N4CCCCC4)cc32)cc1 | 4% | 8%[59 µM] | -10% | -1% | 27µM* | -2
Cc1ccc(NC(=O)c2nc(S(C)(=O)=O)ncc2N(Cc2ccco2)Cc2ccco2)cc1 | · | -29%[59 µM] | 9% | · | · | ·
CCCCOc1ccc(NC(=O)CN2CCN(CC)CC2)cc1 | ? | 11µM* | -7% | -1% | -18% | -5
Cc1sc2nc(C3CC3)nc(N3CCN(S(=O)(=O)c4ccc(F)cc4)CC3)c2c1C | 8% | 22%[59 µM] | -8% | 1% | 1% | 2
CC1CC1C(=O)Nc1nc(-c2cccs2)c(-c2cccs2)s1 (configuration not stated) | 50µM* | ? | -13% | -2% | -1% | -1
C/C(=N\Nc1ccc(Cl)c(Cl)c1)c1ccc(-n2ccnc2)cc1 | -19% | 11µM* | 0% | 1% | -3% | 1
N[C@@H](CCC(=O)N[C@@H](CSN=O)C(=O)NCC(=O)O)C(=O)O | · | 1.1µM* | -28% | -2% | ? | -2
Cc1ccc(OCC(O)CN2CCN(c3ccc(C)cc3)CC2)cc1 (configuration not stated) | 5% | -17% | 8% | 3% | 7% | -1
CC(=O)c1ccc(N=c2scc(C)n2C(C)C)cc1 | 12% | 45µM* | 0% | -2% | -7% | -1
Oc1c(C(Nc2nc3ccccc3s2)c2ccco2)ccc2cccnc12 (configuration not stated) | 7% | 25µM* | -21% | -1% | -12% | -3
Cc1ccc(-n2c3c(c(=O)[nH]c2=O)C(NS(=O)(=O)c2ccc(C)cc2)(C(F)(F)F)C(=O)N3)cc1 (configuration not stated) | 15% | -16%[59 µM] | -24% | -1% | -4% | 0
Brc1ccc2c(c1)C(c1ccc(N3CCOCC3)cc1)=NNC(c1cccs1)=N2 | -5% | ? | -12% | 1% | 8% | 0
O=C1C=C(NCc2ccco2)CC(c2ccc(Cl)cc2)C1 (configuration not stated) | 6% | 6%[12.7 µM] | 10% | 2% | -10% | 2
CC(=O)Nc1ccc(C=NNc2ccc(S(=O)(=O)Nc3ccccc3C(=O)O)cc2[N+](=O)[O-])cc1 | · | · | ? | -11% | 21µM* | -1
